# Shown are actives, neighbours in structure and some others; about 3.7% of the full set was active somewhere.
# RGS4 inh: inhibitors of human regulator of G protein signaling 4 | P49798 | Transcreener GDP fluorescence polarization, RGS4-accelerated GTP hydrolysis | Potency, µM (series often up to 114 µM), inactives show at the top dose activity change, negative = inhibition, usual class: inhibitors | hit rate 0.039% among 390,000 | AID 504845; also: potency is read from the fitted curve at half-maximal effect; % is scaled to controls: 0 for no effect and ±100 for the full control effect; nearly all actives have a fitted effect of over 75% in size
# Target sequence (P49798 whole entry, looked up): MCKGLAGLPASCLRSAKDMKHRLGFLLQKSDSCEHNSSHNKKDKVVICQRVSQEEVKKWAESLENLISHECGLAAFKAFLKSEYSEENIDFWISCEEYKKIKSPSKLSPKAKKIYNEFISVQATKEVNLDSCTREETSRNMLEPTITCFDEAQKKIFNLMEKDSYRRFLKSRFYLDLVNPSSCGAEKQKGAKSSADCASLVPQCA
#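 MLSMR compounds (23 nl, pin-transferred) preincubated 10 min at room temperature with a 500nM (2x) first reagent, then RGS4 at 900nM (2x) plus Transcreener GDP mix added; fluorescence polarization (620/688 nm) read before and after 90 min at 30 °C.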
# D3 ag: activates the human D3 dopamine receptor. P35462. D3R DiscoveRx beta-arrestin cells, luminescence, 90 min. max activation, %. hit rate 0.58% among 410,000; in the data active = max activation above about 30%; also: 0% is about no effect
# Target sequence (P35462 whole entry, looked up): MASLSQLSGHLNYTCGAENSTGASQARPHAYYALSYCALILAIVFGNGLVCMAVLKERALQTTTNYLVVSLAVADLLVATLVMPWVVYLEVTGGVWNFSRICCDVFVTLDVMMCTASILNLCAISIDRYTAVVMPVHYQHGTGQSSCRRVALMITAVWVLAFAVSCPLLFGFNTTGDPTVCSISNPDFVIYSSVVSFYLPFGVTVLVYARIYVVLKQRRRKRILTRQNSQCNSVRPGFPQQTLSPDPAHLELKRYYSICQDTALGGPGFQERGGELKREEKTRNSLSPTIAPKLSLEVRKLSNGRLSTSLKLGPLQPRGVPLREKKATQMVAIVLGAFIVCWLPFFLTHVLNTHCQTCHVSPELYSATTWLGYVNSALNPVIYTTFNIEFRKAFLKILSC
#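 Agonist mode: compounds and dopamine controls were applied to plated cells for 90 min at 37 degrees C after an overnight attachment at 1500 cells/well. Luminescent read-out followed 30 - 60 minutes at room temperature with DiscoveRx detection reagent.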
# D3 antag: antagonists of human D3 dopamine receptor. AID 652054. P35462. D3R cells, DiscoveRx beta-arrestin luminescence, antagonist mode; hits give low values. hit rate 2.5% among 360,000. max response, negative = inhibition, %; in the data active = max response below about -50%; inconclusive = no clear call, values can overlap the other calls; also: % is scaled to controls: 0 for no effect and ±100 for the full control effect
#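 Cells plated overnight at 1500 cells/well, then exposed to library compounds with dopamine controls for 90 minutes at 37 degrees C. DiscoveRx reagent added for 30–60 minutes at room temperature; luminescence read, quantitative HTS format.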
# PTHR1 agonist: activates the human parathyroid hormone receptor PTHR1 | Potency, µM (titrated, usually from 115 µM), for the others: top-dose activation, actives largely listed as activators | Q03431 | hit rate 0.075% among 410,000 | AID 743266 | HEK293 GP2 PTHR1 cells, GloSensor cAMP luminescence, 1 h; also: potency is read from the fitted curve at half-maximal effect; nearly all actives have a fitted effect of over 55% in size
#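 HEK-293-derived GP2 cells expressing PTHR1 and a GloSensor cAMP reporter, 3,000/well, plated overnight, given luciferin plus IBMX (each 0.5 mM as added) for 1 h at 37 °C, then compound for 1 h at 37 °C. Luminescence was read after 15 min at room temperature.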
# BRCA1 expr act: activators of BRCA1 expression; MCF7-BRCA1-FFLuc reporter, luminescence, 48 h; response scale: scaled: vehicle 0%, 10 µM genistein 100%; Potency, µM (doses to about 46.1 µM), without a hit: at the top dose activation, hits mostly activators; hit rate 1.1% among 380,000; AID 624202; also: potency is read from the fitted curve at half-maximal effect; nearly all actives have a fitted effect of over 80% in size
#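 Luminescence from a BRCA1-driven firefly luciferase in MCF7 cells was read after 48 h compound exposure at 37 C. Data normalized against DMSO and a 10microM genistein activation control, then curve-fitted across the titration.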
# B2AR arrestin: recruits beta-arrestin to the human beta2-adrenergic receptor. P07550. beta-arrestin recruitment to beta2AR, cell-based reporter. Potency, µM (doses to about 46.1 µM), for the others: at the highest dose activation, usual class: activators. hit rate 0.02% among 330,000;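 also: potency is read from the fitted curve at half-maximal effect; 0% = DMSO controls and full agonism = EC100 isoproterenol or metaproterenol; nearly all actives have a fitted effect of over 65% in size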
# The depositor's hits bear a star; i = inactive; ? = inconclusive; / = no result given; [ ] = remark or other dose. Unless noted, calls follow the shape of the dose curve; as a rule, active = well fitted curve in the direction sought with a large enough effect; inconclusive = small, poorly fitted or top-dose-only effect, or another doubt; inactive = no such curve, though single readings can be large; an effect the other way counts as inactive or inconclusive.
SMILES,RGS4 inh,D3 ag,D3 antag,PTHR1 agonist,BRCA1 expr act,B2AR arrestin
CCc1nc2c(OCc3ccc(OC)cc3)cccn2c1N(C)C(=O)c1ccc(OC)cc1,/,-5.5,-17.9,-3.8%,0.0%,/
Cc1ccc(C)n1-c1ccc(-c2ccn[nH]2)cc1,-22.9%,1.9,9.0,i,43.8%,0.0%
COc1cc(Cl)ccc1OC1(C)CCN(Cc2ccc3ccccc3c2)C1 (stereo not given),/,-8.0,-115.8*,i,7.0%,/
COc1ccccc1Nc1c2c(nc3ccc(NC(=O)c4cccc(OC)c4OC)cc13)CCCC2,-29.8%,53.6*,/,-38.6%,/,/
COc1ccc(C2NN=C(c3ccc(C)cc3)S2)cc1 (stereo not given),-40.3%,0.1,-5.2,-49.2%,1.78µM*,-0.1%
Brc1cccc(OCCN2CCCCC2)c1,-17.0%,-36.3,-92.4*,-1.8%,-3.4%,-0.5%
COc1ccc(CCNS(=O)(=O)c2ccc(N3CCCCS3(=O)=O)cc2)cc1OC,-9.9%,-4.7,/,-4.4%,/,/
C=C1CC[C@@H]2[C@](C)(CO)[C@H](O)CC[C@@]2(C)[C@@H]1C/C=C1/C(=O)OC[C@H]1O,/,-0.5,/,/,/,/
CCOc1ccc2nc(SCC(=O)Nc3ccc(F)cc3)nc(-c3ccccc3)c2c1,-6.6%,-17.1,/,0.0%,/,/
NCCC(=O)[N-][C@@H](Cc1cnc[nH]1)C(=O)O.[Zn],/,10.5,/,/,/,/
CC1CCN(C(=O)c2ccc(S(=O)(=O)NCc3ccco3)cc2)CC1,5.7%,-4.3,6.9,-3.6%,-28.6%,0.5%
COc1ccc(S(=O)(=O)c2cn(CC(=O)Nc3ccccc3)c3ccc(Cl)cc3c2=O)cc1,-0.4%,1.7,/,-27.2%,4.0%,/
Cc1ccnc(NS(=O)(=O)c2ccc(NC(=O)c3cccc(Cl)c3)cc2)n1,/,-8.6,18.1,i,0.0%,/
C=CCn1c(N)c(C(=O)Nc2ccccc2OC)sc1=S,-0.4%,4.6,-16.7,-2.8%,-50.5%,0.0%
O=C(NCc1ccc(Cl)cc1)C(=O)c1cn(CC(=O)N2CCOCC2)c2ccccc12,-1.6%,-1.9,-23.0,-11.4%,32.9%,-0.5%
O=C1CC(c2cccc(Cl)c2)CC(O)=C1C=NCCCO (stereo not given),-32.6%,-6.2,-89.7*,-21.7%,0.0%,-0.3%
CN1CCN(C(=S)c2ccc(Cl)cc2)CC1,-15.3%,-0.4,-86.9*,i,-20.9%,-0.2%
CCC(C)NC(=O)c1[nH]c2cc(OC)ccc2c1Sc1ccc(C)cc1 (stereo not given),-40.5%,-2.1,/,i,/,/
COc1cccc(NC(=S)N(CCCN2CCCC(C)C2)Cc2cccs2)c1 (stereo not given),-17.7%,-11.0,-80.2*,13.8%,-13.7%,0.2%
COc1cc2c(cc1OC)CN(Cc1ccc(OC)c(C)c1OC)CC2,8.2%,-7.3,-76.9*,i,-31.0%,-0.4%
COC(=O)c1ccc(NC(=O)CN2CCN(c3ccccc3)CC2)cc1,9.2%,32.8*,-24.5,-0.8%[57.5 µM],-1.3%,0.0%
CCN(CC)S(=O)(=O)c1cc(OC)ccc1N=Nc1ccc(O)c2ncccc12,9.7%,-6.9,-108.4*,24.0%,-88.3%,-0.6%
O=C(NNc1cc(N2CCOCC2)nc(N2CCOCC2)n1)c1ccc(Cl)c(Cl)c1,-21.9%,0.7,-8.6,i,-20.3%,-0.9%
O=C(NC(=S)Nc1nc2ccccc2s1)c1ccco1,-21.5%,-2.6,-15.8,-26.8%,33.2%,-0.9%
O=c1cc(-c2ccc(O)cc2)oc2cccc(O)c12,2.12µM*,/,/,/,/,/
SMILES,RGS4 inh,D3 ag,D3 antag,PTHR1 agonist,BRCA1 expr act,B2AR arrestin
O=C1NC[C@@H](CCCCN2C[C@H](Cc3ccccc3)N(Cc3ccccc3)C(=O)C2=O)N(Cc2ccccc2)C1=O,/,-10.3,0.0,13.7%,-3.0%,/
Cn1cccc1-c1cc(C(=O)N/N=C/c2ccc(F)cc2)[nH]n1,-7.9%,-24.8,-82.3*,10.0%,-13.6%,1.0%
c1ccc(OCCN2CCN(Cc3nc(-c4ccc5c(c4)OCO5)no3)CC2)cc1,9.2%,72.5*,?,-31.7%,-0.2%,-0.3%
CCOC(=O)Cc1nn(CC)c(=O)c2ccccc12,6.7%,4.2,2.0,?,-4.1%,-0.7%
Cc1cc(C)cc(NC(=O)c2ccc(CN3CCc4ccccc4C3)cc2)c1,8.2%,-11.2,-66.8*,-59.9%,-33.6%,-0.3%
O=Cc1cccc(OCc2cn(CC(=O)c3ccc(O)cc3)nn2)c1,/,-11.8,-52.6*,-31.9%,5.5%,/
O=C(Cc1ccccc1)Nc1cccc(-c2nc3cccnc3s2)c1,6.6%,78.3*,/,?,/,/
COCCNC(=O)CN(C(=O)CCC(=O)Nc1ccccn1)c1ccc(C)c(C)c1,-12.8%,3.0,19.8,13.7%,7.3%,0.5%
CCc1c(C)nc2cc(-c3ccc(OC)cc3)[nH]n2c1=O,-1.5%,-1.0,12.2,-9.3%[57.5 µM],8.91µM*,0.1%
COc1cc(/C=N/N=C2/C(=O)Nc3ccccc32)cc(OC)c1O,-41.9%,-25.3,-83.7*,-17.6%,-59.8%,0.0%
N[C@H](C(=O)O)[C@@H]1CC(Cl)=NO1,/,5.9,/,/,/,/
CC(C)C(=O)N1CCCC1(C)C(=O)Nc1ccccc1 (stereo not given),/,1.2,30.5,i,-4.8%,/
Cc1ccc(-n2ncc3c(N4CCN(Cc5ccccc5)CC4)ncnc32)cc1C,1.7%,32.9*,/,-32.7%,/,/
COc1ccc(NC(=O)c2ccc(S(=O)(=O)N(C)C)cc2)cc1OC,-17.2%,9.6,-2.4,i,4.1%,-0.9%

# High-throughput results as filed in PubChem.
